Publication PMC12136788
Changes are numbered by the printed parent chain. Over roughly 24,000 sequences, “enrichment r” has its median near 0.99; the highest 2% begin near 3.7. This is one part of a sample in which the highest values are shown more often than they occur.

T1: UNK ZnF1-3 (human, UniProt Q9C0B0 31-174)
T1 sequence: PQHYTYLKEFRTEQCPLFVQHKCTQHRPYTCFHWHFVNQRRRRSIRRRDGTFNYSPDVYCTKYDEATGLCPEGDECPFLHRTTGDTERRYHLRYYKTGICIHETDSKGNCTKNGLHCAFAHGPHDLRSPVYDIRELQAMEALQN

B1: chr15:78454051:78454052:+_ENSG00000166411_ENST00000558554|hu_mus|FALSE|FALSE (ssRNA)
RNA: GGGAGUUCUACAGUCCGACGAUCAUGCUCAAUUCCACUGUAUUCUCCUUCCGUGUUCUCUCGGAUGGUGACGAUAUUUACAUCCGUGUAAGGGGUUUUAUAACCUUCAAUUGAGACACAUGGCCGGACAUUGGCAUAAAGGUCCAACAGAGGAUUGAGCAUCA
B2: chr11:93987321:93987322:+_ENSMUSG00000020859_ENSMUST00000103168|mus_mus|motif|central (ssRNA)
RNA: GGGAGUUCUACAGUCCGACGAUCUACAAAGUUACAUUCCGAACCCCAGGGAUUCCAUAAUAGAAAUAAAUACUGAAAUAACGGCAUUGCUAAAUGAGCUUUUUACGCAUAGAAAUGAAGCCGUGGCCUCUAAAGACAGCAAAUCAACAGAGGAUUGAGCAUCA
B3: chr10:122431106:122431107:-_ENSMUSG00000034602_ENSMUST00000073792|mus_mus|FALSE|FALSE (ssRNA)
RNA: GGGAGUUCUACAGUCCGACGAUCAAUAUUUUCAAAAUGUUGCCACUCUUACUAUUUUGAUACUUUAUCAGUGAUAGUCCUAUUCUUUAAUUCACAAGUGAGUAUAUCAAAAUAUAAAAAAUACACGGCUUGAGUCAUUUUUUUCAACAGAGGAUUGAGCAUCA
B4: chr14:73742652:73742653:-_ENSG00000133961_ENST00000557597|hu_mus|FALSE|FALSE (ssRNA)
RNA: GGGAGUUCUACAGUCCGACGAUCCUAACCCGCUCACUUUUGGCAAGAUUACUUACAACUCAUACUUUUUAAUAUUGAGAACUAUUUAAAAUAUUCUAGGUGCAUAAAAAUAAAGAUUUUGGCUUUUUGAUAUAUAUAUAUAUACAACAGAGGAUUGAGCAUCA
B5: chr17:65740002:65740003:+_ENSG00000130935_ENST00000581375|hu_hu|hu_hu_hu_mus_False|68_98 (ssRNA)
RNA: GGGAGUUCUACAGUCCGACGAUCAACAAAUCUUUCUCUGGAUGAAGAACAGGAAGAUUCAUAUUAACUUUAUAAAAUAUCCAUCAAGUUAGGUGUGGUGGCCACACCUUUACUCCCAGCACUUUGGGAGGUGGAUCUCUGAGUCAACAGAGGAUUGAGCAUCA
B6: chr14:73742652:73742653:-_ENSG00000133961_ENST00000557597|hu_hu|motif|central (ssRNA)
RNA: GGGAGUUCUACAGUCCGACGAUCCCCCUUUACCUUUGGCAAGAUUACUUACAACUCAUACAACUUCUUAAUAUCUGAGAACGGUUUAAAAUAUUCUAAAUGCAUAAAAAUAAAGAUUUUGGCUUUUGAUAUAUAUAAUAUUUACAACAGAGGAUUGAGCAUCA
B7: chr6:135286264:135286265:-_ENSG00000112339_ENST00000367826|hu_hu|FALSE|FALSE (ssRNA)
RNA: GGGAGUUCUACAGUCCGACGAUCUUUGCCAGUUGGCAACUUAGAAUUUUUGCAGAGGUGAUUAUUAAUACUUCUUUGCAGCUAAUUUUAGCUUUAAUUUUUCUCUCUCAUCUAAAAACAUAUCAAUUGCACAUUGUUCCUUUGCAACAGAGGAUUGAGCAUCA
B8: chr12:39756943:39756944:-_ENSG00000139116_ENST00000544797|hu_mus|hu_hu_hu_mus_False|48_78 (ssRNA)
RNA: GGGAGUUCUACAGUCCGACGAUCGGUUUGGCUGUUACCCCCAAGGGAAUCCUGCAAUAGUCUUGUUAGCUUAGAGUCUCUGUAAGGGACAUGUGUGGCUCUCUUGCUCUUGUCCCCCAAGGCGCUGAUUACAUUCCCAAGAGCCAACAGAGGAUUGAGCAUCA
B9: chr4:140309118:140309119:+_ENSG00000164134_ENST00000296543|hu_mus|FALSE|FALSE (ssRNA)
RNA: GGGAGUUCUACAGUCCGACGAUCGUAUCCAGGAGGCAUGAAAGCCAAAGCAUAAGGGAAAAGCUUAUGACAACUUGCUCUGUAGGCUUCGGCAGCUUCUUUACAGUCUCCUAGGCUACCAUCACACAAGGCUUCCAACACCUCCAACAGAGGAUUGAGCAUCA
B10: chr3:10015032:10015033:+_ENSMUSG00000027533_ENSMUST00000029046|mus_mus|mus_mus_mus_hu_True|1_58 (ssRNA)
RNA: GGGAGUUCUACAGUCCGACGAUCGUUUUUACCAUCACAAGUGAUGAUACAAUCUGGCUUGGCCAUUGCGCCCAUUUUCCUAAGAGCUAUUCCCACUCCUAGCUCCUUCAUGUAUUCAUCAAAGCCUUUGCUGUCCAUCAGGCGCAACAGAGGAUUGAGCAUCA
B11: 64658990_64660614_189_3pUTR_ENSMUSG00000024083_ENSMUST00000024889|mouse|control|control (ssRNA)
RNA: GGGAGUUCUACAGUCCGACGAUCAUCCAAUGAACUGGAACCUGAGGUGUUCUCCUUUGGAACAUCGUCUAGUUCCAACACUUCAUAGUCAUCACCAGCCCGACCCAAGCUUCUUUCAUGCCUGGUCAUACAUGGCUUAAAACUCAACAGAGGAUUGAGCAUCA
B12: 104713310_104714935_678_CDS_ENSG00000198431_ENST00000397736|human|control|control (ssRNA)
RNA: GGGAGUUCUACAGUCCGACGAUCAGCGACAUAGGAUGCUCCAACAACCAGGGUCUUACCCGGGCAGUAAGGCAAGGAGAAAAGAUCAUCACUGCUGAUGCAGUAUUCUUUGUCACCAGGGAUGCCCAAGUAACGUGGUCUUUCCAACAGAGGAUUGAGCAUCA
B13: chr11:4127340:4127341:+_ENSG00000167325_ENST00000300738|hu_mus|hu_hu_hu_mus_False|28_88 (ssRNA)
RNA: GGGAGUUCUACAGUCCGACGAUCGGCAUAGUCAGGGUGCUUCGUGGUCAAGGUUGCGGCUGUCUCAGCAGCCAGGGUGUCCAGUUCCACUGUGGUGACCCCACUAUACAAGCCUUGGAUUACUUUCAUGGUGAUCUGAGCAGGCAACAGAGGAUUGAGCAUCA
B14: chr3:142455422:142455423:-_ENSMUSG00000004591_ENSMUST00000043812|mus_mus|FALSE|FALSE (ssRNA)
RNA: GGGAGUUCUACAGUCCGACGAUCGGGAGAACAACAGAGUGACAGCCUAGGAGAAAAAAGGGAAAAACAAAACAAAAAUCUAAUAAAAUUCCAGCCCAGUGAAGAUCAUGAUUUGCAAACAGGCAUAUGGUAAGAGCGAUACAACAACAGAGGAUUGAGCAUCA
B15: chr14:49642940:49642941:-_ENSMUSG00000061244_ENSMUST00000162175|mus_mus|motif|central (ssRNA)
RNA: GGGAGUUCUACAGUCCGACGAUCUAAAGCAUAAUCAAUAUGCUCAAUACAUAAAAAUUCCACAAGAAUGGUAAAAAUUCGGAAGGCAUUCCUUGGUAAAUCAGAAGGAUCAGAAAGCCUAUGACAUCUUUCAAAGGCUUGUUUCAACAGAGGAUUGAGCAUCA
B16: 65373527_65373647_4270_3pUTR_ENSMUSG00000024589_ENSMUST00000163516|mouse|control|control (ssRNA)
RNA: GGGAGUUCUACAGUCCGACGAUCAGGGAGGCAGGAGCAAUCGCCACGAGUGAUAUUCGUGAAAAAAAAAAAAAAAAUGGAAACAAAACCAGAUGUGACCUCCAUAAAGUGCCUUCAGAAGGGACGCAGAUACAGCAAAGGAAGCAACAGAGGAUUGAGCAUCA
B17: 21140421_21141420_1149_CDS_ENSG00000141458_ENST00000269228|human|control|control (ssRNA)
RNA: GGGAGUUCUACAGUCCGACGAUCCUCCAUCCCAUGGACUGGAAAAUCUGAAAACACAGGAGUGAUGGUAAAAGGUGCCUGUCCAUUGUCCUUAUUGAACAUGUAUUCAAUCCAGUUGGUGGCAUUACAGGCGUCAGCGUCCUUCAACAGAGGAUUGAGCAUCA
B18: chr16:94690093:94690094:+_ENSMUSG00000040785_ENSMUST00000117648|mus_hu|mus_mus_mus_hu_True|68_98 (ssRNA)
RNA: GGGAGUUCUACAGUCCGACGAUCGGGCUGGGAUGACAGCAGACAGCCCUCGAUUCCAGGGGGAAAAAAAAAUAGCCGAUACUAAUUAAAAAGUGUUAAUGAUUUUUGAAAAUCAGAUUACAUCUAUAAAAGAUGAAAAGCAAACAACAGAGGAUUGAGCAUCA
B19: chr7:74146866:74146867:+_ENSG00000077809_ENST00000416070|hu_hu|motif|central (ssRNA)
RNA: GGGAGUUCUACAGUCCGACGAUCUUCCUUUGCAAGUAAUAUCCUCUCCAGGCGAGGAAUUCCGUAAGUAGAUGGCCUUCGGAAAGGAAUUCCUUCAGGAAGUCCUUCUACAUAAAGAUCUUCAACAUGAGACUGGAAAAGAGGCAACAGAGGAUUGAGCAUCA
B20: 82880966_82885890_579_3pUTR_ENSMUSG00000000627_ENSMUST00000000641|mouse|control|control (ssRNA)
RNA: GGGAGUUCUACAGUCCGACGAUCGCUGGAAACUGGACACAUCAAUAACCCCGCACUUCGGAUCAAAAGCGAAGGUGCCACACGUGAGGAGGUGAGAGGCAUUGGCAAUGGCGAGAAUCUGGAUAAAAUUGUGACAUUCGUCCUCAACAGAGGAUUGAGCAUCA
B21: chr3:142455422:142455423:-_ENSMUSG00000004591_ENSMUST00000043812|mus_mus|motif|central (ssRNA)
RNA: B14 RNA with U80G, A81G
B22: chr17:34945718:34945719:+_ENSG00000005955_ENST00000304718|hu_hu|FALSE|FALSE (ssRNA)
RNA: GGGAGUUCUACAGUCCGACGAUCAUUUAACCGGCAGUAUUUAUUAAAUUUCUCCUUCAGAUGCUGUCGGUAUUGUUCUCUAUUGCUGUAGAAAGACUGGUUAUUAGCCAUAAAUGACUGUAUUUCAUCUUGUGAGAUAAAGAUCAACAGAGGAUUGAGCAUCA

target: T1, UNK ZnF1-3; assay: nsRBNS (natural sequence RNA bind-n-seq); RBNS binding buffer (assumed for nsRBNS): 25 mM Tris pH 7.5, 150 mM KCl, 3 mM MgCl2, 0.01% Triton X-100, 500 ug/ml BSA, 20 U/ml SUPERase-In, 4 C; UNK is unkempt and MSI1 is Musashi-1; names of the RNAs are library labels; protein concentration not given here; high values mean tight binding

With B1 as the binder, how does the binding signal read?
The binding signal was 0.781 enrichment R.

B2 was tested. Which binding signal did it give?
The binding signal was 1.35 enrichment R.

B3 was tested. Which binding signal did it give?
Its binding signal is 0.965 enrichment R.

For B4, which binding signal is on record?
The binding signal was 6.08 enrichment R.

How did the binding signal turn out when B5 was run?
Its binding signal is 1.02 enrichment R.

How did the binding signal turn out when B6 was run?
Its binding signal is 3.97 enrichment R.

B7 was tested. Which binding signal did it give?
The binding signal was 0.804 enrichment R.

With B8 as the binder, how does the binding signal read?
The binding signal was 0.772 enrichment R.

B9 was tested. Which binding signal did it give?
Its binding signal is 0.414 enrichment R.

How did the binding signal turn out when B10 was run?
Its binding signal is 0.728 enrichment R.

B11 was tested. Which binding signal did it give?
Its binding signal is 0.333 enrichment R.

B12 was tested. Which binding signal did it give?
Its binding signal is 1.69 enrichment R.

Which binding signal does the source give for B13 here?
The binding signal was 0.876 enrichment R.

Which binding signal does the source give for B14 here?
Its binding signal is 4.59 enrichment R.

How did the binding signal turn out when B15 was run?
Its binding signal is 0.426 enrichment R.

Which binding signal does the source give for B16 here?
The binding signal was 6.96 enrichment R.

For B17, which binding signal is on record?
Its binding signal is 0.935 enrichment R.

How did the binding signal turn out when B18 was run?
The binding signal was 3.34 enrichment R.

With B19 as the binder, how does the binding signal read?
Its binding signal is 0.729 enrichment R.

Which binding signal does the source give for B20 here?
The binding signal was 2.22 enrichment R.

With B21 as the binder, how does the binding signal read?
The binding signal was 5.45 enrichment R.

With B22 as the binder, how does the binding signal read?
Its binding signal is 0.361 enrichment R.
